Source: PubChem (several laboratories)
Sampled rows, rich in hits. Any-hit rate of the full collection: about 2.6%.
Rce1 inhib: yeast Rce1p protease inhibitors, primary screen, biochemical, fluorescence, cell-free homogeneous. calls only. yeast membranes, quenched prenylated peptide cleavage fluorescence. AID 2563, 2010. CAAX prenyl protease 2 (Saccharomyces cerevisiae (strain ATCC 204508 / S288c)), Q03530. actives 0.27% (n = 290,000);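 active means fall in fluorescence gain of 50% or more versus controls, with final raw signal at or below 3038400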
Target sequence (Q03530 whole entry, looked up): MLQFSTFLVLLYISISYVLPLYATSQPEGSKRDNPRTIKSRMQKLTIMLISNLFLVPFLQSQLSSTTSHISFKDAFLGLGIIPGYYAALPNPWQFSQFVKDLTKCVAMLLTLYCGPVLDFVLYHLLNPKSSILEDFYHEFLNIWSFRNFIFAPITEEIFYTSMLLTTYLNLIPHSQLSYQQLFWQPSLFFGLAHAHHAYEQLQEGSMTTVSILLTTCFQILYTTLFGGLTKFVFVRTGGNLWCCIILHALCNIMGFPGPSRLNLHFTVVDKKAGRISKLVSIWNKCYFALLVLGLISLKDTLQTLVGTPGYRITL
PfM18AAP inh: PfM18AAP inhibitors, malaria aminopeptidase, primary screen, biochemical, QFRET, recombinant enzyme. M18 aspartyl aminopeptidase (Plasmodium falciparum 3D7). AID 1822, 2009. actives 1.2% (n = 290,000). H-Glu-NHMec fluorogenic cleavage. inhibition, % at 7.35 µM;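 active means inhibition above the campaign mean inhibition over all tested compounds plus 3 SD, cut at about 28% in these data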
Platelet DG rel: inhibitors of platelet dense granule secretion, primary screen, cell-based, MLPCN, human platelets | AID 1663, 2009 | actives 0.22% (n = 300,000) | human platelet-rich plasma, SFLLRN dense granule ATP release, luminescence | inhibition, %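 (compounds screened at 7.5 µM in platelet-rich plasma)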;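 active means mean replicate score, as percent of positive control, at or above 50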
Exocytosis inh: LAMP-1 surface exposure blockers, TALL-104 cells – cell-based, flow cytometry, MLPCN library, primary screen. actives 0.66% (n = 360,000). AID 651702, 2012. inhibition, % at 10 µM. TALL-104 LAMP-1 surface exposure; cells stimulated with thapsigargin and PMA;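 active means inhibition above about 55%, limit read from the data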
ABHD5 PLIN5 PPI: ABHD5-PLIN5 interaction inhibitors, primary screen, cell lysate, split luciferase complementation, luminescence. Perilipin-5 (Homo sapiens) + 1-acylglycerol-3-phosphate O-acyltransferase ABHD5 (Homo …. Split G. princeps luciferase complementation, 4 h. inhibition, % at 4 µM. actives 0.78% (n = 360,000);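 active means inhibition above the mean inhibition across every tested compound plus 3 SD, cut at about 22% in these data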
Hits are given with their value; - = inactive; . = not tested or not shown; + = active, no number; ! = a repeat was not active.

SMILES	Rce1 inhib	PfM18AAP inh	Platelet DG rel	Exocytosis inh	ABHD5 PLIN5 PPI
O=C(CNC(=O)c1ccco1)NCC(=O)OCc1ccccc1Cl	-	-	-	-	-
COc1cc(/C=C2\SC(=O)N(CCN)C2=O)ccc1OS(=O)(=O)c1cc(C)ccc1C	-	-	-	72.7	-
COc1ccc(NC(=O)c2cc(S(=O)(=O)N3CCc4ccccc43)cn2C)cc1	-	-	97.9	-	-
O=[N+]([O-])c1cnc(Sc2ccncn2)c([N+](=O)[O-])c1	.	.	.	68	-
O=C(NC(=S)Nc1ccc(NC(=O)c2ccccc2)cc1)c1ccc(F)cc1	-	-	-	-	-
O=C(COC(=O)C1CCN(S(=O)(=O)c2cccs2)CC1)c1ccccc1	-	-	-	-	-
O=C(NC(=S)NNC(=O)c1ccccc1O)c1cccnc1	-	-	-	-	-
C/C(CC(=O)NC12CC3CC(CC(C3)C1)C2)=N\NC(=O)Cc1cccs1	-	-	-	-	-
COc1ccc(C(C)=O)cc1CSc1nc2ccccc2c(=O)n1-c1ccccc1	-	-	-	-	-
COc1ccc(N2CCN(C(=O)c3cc(-c4cccs4)nc4ccccc34)CC2)cc1	+	-	-	-	-
CCN(CCCNC(=O)CCc1nc(-c2ccc(OC)cc2)no1)c1cccc(C)c1	-	31.7	-	-	-
CC(=O)Oc1ccc(/C=N/NC(=O)c2ccc(N(C)S(=O)(=O)c3ccccc3)cc2)cc1	-	-	-	94	-
COc1ccc(-c2nc3c(c(SCC(=O)Nc4cccc(O)c4)n2)Cc2c(CO)cnc(C)c2O3)cc1	-	-	-	-	33
Cc1cccc(C(=O)NC(=S)NNC(=O)c2ccccc2Cl)c1	-	29	-	-	-
CC(C(=O)Nc1ccccc1F)N1C(=O)c2ccccc2C1=O (configuration not stated)	-	-	-	-	-
CCC(=O)OCCNc1cc(Sc2nc3ccccc3s2)c2nonc2c1[N+](=O)[O-]	-	-	-	102.6	-
O=C(O)c1ccc(N2C(=O)/C(=C/c3ccc(-c4ccc([N+](=O)[O-])cc4)o3)C=C2c2ccccc2)cc1	-	-	-	56	-
CCNCc1nc2cc(OC)c(OC)cc2c(=O)[nH]1	-	-	-	-	-
CC(=O)Oc1ccc(C(=O)Nc2ccccc2NC(=O)c2ccc(OC(C)=O)cc2)cc1	-	-	-	58	-
O=C(O)c1ccc(N/N=C/c2ccc(-c3ccccc3Cl)o2)cc1	+	-	-	-	-
CC1(C)Cc2c(C#N)c(N3CCN(C(=O)c4ccccc4Cl)CC3)nc(-c3ccco3)c2CS1	-	-	-	-	29
Cc1ccc(CSc2nnc(SCC(=O)N/N=C/c3ccccc3OCC(=O)O)s2)cc1	-	-	-	-	-
CC(=O)OC1=C(O)C(=O)c2ccccc2C1=O	+	.	-	.	.
Cc1occc1C(=O)NNC(=O)Nc1ccc(F)cc1F	-	30	-	-	-
CCOC(=O)N1CCC(N2CCCC(C(=O)c3ccc4cc(OC)ccc4c3)C2)CC1 (configuration not stated)	-	-	-	-	-
SMILES	Rce1 inhib	PfM18AAP inh	Platelet DG rel	Exocytosis inh	ABHD5 PLIN5 PPI
CN1CCN(Cc2nc3ccccc3c(=O)n2Cc2nc(-c3ccc4ccccc4c3)cs2)CC1	-	-	-	65!	-
CC(NC(=O)COc1ccc(/C=N/NC(=O)C(=O)Nc2ccccc2Br)cc1)c1ccccc1 (configuration not stated)	-	-	-	-	-
CC1(c2ccncc2)Nc2ccccc2-c2nc3ccccc3n21 (configuration not stated)	+	-	-	-	-
Oc1ccc(/C=N/Nc2cc(N3CCOCC3)nc(N3CCOCC3)n2)cc1O	-	56	-	-	-
O=C1CC2(CCCC2)Oc2ccccc21	-	.	-	-	-
CCOC(=O)c1c(S(=O)(=O)N2CCN(C3CCCCC3)CC2)c(C)n(C)c1C	-	-	-	-	-
c1cncc(Nc2c3ccccc3nc3ccccc23)c1	-	-	-	-	-
Cn1c(=O)c2[nH]c(-c3ccccc3)c(O)c2n(C)c1=O	-	58	-	-	-
O=[N+]([O-])c1c(NCCCO)cc(Sc2nc3ccccc3s2)c2nonc12	-	-	-	-	58.2
c1ccc(OCCNc2nc(NCC3CC3)nc3cc(-c4ccccc4)sc23)cc1	.	.	.	-	-
O=C1c2ccccc2C(=O)N1SC1CCCCC1	-	-	-	87	-
Cc1ccccc1CN(C)CCS(=O)(=O)c1cc(Cl)ccc1Cl	-	-	-	-	23
O=c1c(O[C@@H]2O[C@H](CO)[C@H](O)[C@H](O)[C@H]2O)c(-c2ccc(O)c(O)c2)oc2cc(O)cc(O)c12	.	68	.	.	.
O=C(NCc1n[nH]c(=S)n1-c1ccccc1)c1cccs1	-	28.3	-	-	-
O=C(COC(=O)CSc1nnc(-c2ccc(Cl)cc2)o1)NCc1ccc2c(c1)OCO2	-	-	-	-	-
O=C1C([N+](=O)[O-])=C(O)c2cccc3cccc1c23	-	32	-	.	.
COc1ccc(-c2nc(-c3ccccn3)no2)cc1	-	-	61.4	-	-
CCn1c(SCC(=O)N/N=C(/C)c2ccncc2)nc2ccccc21	-	-	-	60	-
Cc1cc(=O)[nH]c(SCC(=O)NC(c2ccccc2)c2ccccc2)n1	.	-	-	-	-
COCc1cc(C)nc(SCC(=O)Nc2ccc3c(c2)OCCO3)c1C#N	-	-	-	-	-
CC(NC(=O)/C(C#N)=C/c1ccc(Cl)c([N+](=O)[O-])c1)c1ccccc1 (configuration not stated)	+	-	-	.	.
CCOc1ccc2nc(NC(=O)c3ccccn3)sc2c1	-	-	81	-	-
CCCCCCCCCc1nc2sc3c(c2c(=O)n1NC(=O)c1ccccc1[N+](=O)[O-])CC(C)(C)OC3	-	-	-	-	-
COc1cccc(/C=N/n2c(COc3ccccc3)n[nH]c2=S)c1OC	-	32	-	-	-
Cc1cc(C)n2c3c(c(C#N)c2n1)CC(C)(C)OC3	.	-	-	-	-
SMILES	Rce1 inhib	PfM18AAP inh	Platelet DG rel	Exocytosis inh	ABHD5 PLIN5 PPI
CC1CCCC(C)N1CC(C)(C)NS(=O)(=O)c1ccc(Cl)cc1 (configuration not stated)	-	-	-	-	-
COc1ccc(/C(C)=N/Nc2ccc(C(=O)O)cc2)c(OC)c1	-	29	-	-	-
Cc1cc(Br)cc(C=Nc2ccc(N3CCOCC3)cc2)c1O	-	.	-	74	-
Cc1ccc(CNC(=O)C2c3ccccc3C(=O)N3CCc4ccccc4C23)o1 (configuration not stated)	-	-	-	-	22
O=C(/C=C/Nc1ccccc1)c1ccccc1	-	-	-	-	-
CC(C)(C)C(=O)NC1CC2CCCC(C1)N2C(=O)Nc1ccccc1Cl (configuration not stated)	-	-	-	-	-
Cc1nn(C)c(Cl)c1/C=N/OC(=O)c1ccccc1	-	-	-	-	-
Cc1ccc(-n2c(Cn3c(C)nc4ccccc43)n[nH]c2=S)cc1	-	33	-	-	-
COc1ccc(NC(=O)c2ccccc2Oc2ccccc2)c(OC)c1	-	-	-	-	-
CCOC(=O)C1=C(CSc2nc(CC)c(C)cc2C#N)OC(N)=C(C#N)C1c1ccccc1 (configuration not stated)	-	-	-	-	-
